The sample as a whole holds a higher share of the strongest signals than the screen did.
How the values were obtained:
Assay in all cases: glycan array binding signal (z-score within array); higher = stronger binding
Conditions in all cases: glycan notation: IUPAC condensed, linker removed
[1] = target: GlcNAc(b1-2)Man(a1-3)[GlcNAc(b1-2)Man(a1-6)]Man(b1-4)GlcNAc(b1-4)GlcNAc
How it was run: (§1)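 Glycan array binding is given as a within-array Z-score, which can be read as non-binding when negative. The arrays, 3228 of them, came from the Consortium for Functional Glycomics database and were retained only where the protein sequence was available. Z-scores were averaged across arrays of the same protein sequence at different concentrations or buffers and across linkers.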

[2] = target: GlcNAc(b1-3)Gal(b1-4)Glc
How it was run: as §1

[3] = target: GlcNAc(b1-3)Gal(b1-4)GlcNAc(b1-3)Gal(b1-4)GlcNAc(b1-3)Gal(b1-4)GlcNAc(b1-2)[GlcNAc(b1-3)Gal(b1-4)GlcNAc(b1-3)Gal(b1-4)GlcNAc(b1-3)Gal(b1-4)GlcNAc(b1-6)]Man(a1-6)[GlcNAc(b1-3)Gal(b1-4)GlcNAc(b1-3)Gal(b1-4)GlcNAc(b1-3)Gal(b1-4)GlcNAc(b1-2)Man(a1-3)]Man(b1-4)GlcNAc(b1-4)[Fuc(a1-6)]GlcNAc
How it was run: as §1

[4] = target: GlcNAc(b1-3)Gal(b1-4)GlcNAc(b1-6)[Gal(b1-3)]GalNAc
How it was run: as §1

[5] = target: Kdn(a2-3)Gal(b1-3)GalNAc
How it was run: as §1

[6] = target: Man(a1-3)[Man(a1-6)]Man
How it was run: as §1

[7] = target: Man(a1-3)[Man(a1-6)]Man(a1-6)[Man(a1-3)]Man
How it was run: as §1

[8] = target: Neu5Ac(a2-3)Gal(b1-3)GalNAc(b1-3)Gal(b1-4)GlcNAc
How it was run: as §1

[9] = target: Neu5Ac(a2-3)Gal(b1-3)GlcNAc(b1-2)Man(a1-3)[Neu5Ac(a2-3)Gal(b1-3)GlcNAc(b1-2)Man(a1-6)]Man(b1-4)GlcNAc(b1-4)GlcNAc
How it was run: as §1

[10] = target: Neu5Ac(a2-3)Gal(b1-3)[Fuc(a1-4)]GlcNAc
How it was run: as §1

[11] = target: Neu5Ac(a2-3)Gal(b1-3)[Neu5Ac(a2-6)]GlcNAc(b1-3)[Fuc(a1-3)[Gal(b1-4)]GlcNAc(b1-6)]Gal(b1-4)Glc
How it was run: as §1

[12] = target: Neu5Ac(a2-3)Gal(b1-4)Glc
How it was run: as §1

[13] = target: Neu5Ac(a2-3)Gal(b1-4)GlcNAc(b1-2)Man
How it was run: as §1

[14] = target: Neu5Ac(a2-3)Gal(b1-4)GlcNAc(b1-3)Gal(b1-4)GlcNAc(b1-2)Man(a1-3)[Neu5Ac(a2-3)Gal(b1-4)GlcNAc(b1-3)Gal(b1-4)GlcNAc(b1-2)Man(a1-6)]Man(b1-4)GlcNAc(b1-4)GlcNAc
How it was run: as §1

[15] = target: Neu5Ac(a2-3)Gal(b1-4)GlcNAc(b1-3)Gal(b1-4)GlcNAc(b1-3)Gal(b1-4)GlcNAc
How it was run: as §1

[16] = target: Neu5Ac(a2-3)Gal(b1-4)GlcNAc(b1-3)Gal(b1-4)GlcNAc(b1-3)Gal(b1-4)GlcNAc(b1-2)Man(a1-3)[Neu5Ac(a2-3)Gal(b1-4)GlcNAc(b1-3)Gal(b1-4)GlcNAc(b1-3)Gal(b1-4)GlcNAc(b1-2)Man(a1-6)]GalNAc
How it was run: as §1

[17] = target: Neu5Ac(a2-3)Gal(b1-4)GlcNAc(b1-6)[Neu5Ac(a2-3)Gal(b1-3)]GalNAc
How it was run: as §1

[18] = target: Neu5Ac(a2-3)Gal(b1-4)[Fuc(a1-3)]GlcNAc
How it was run: as §1

[19] = target: Neu5Ac(a2-3)Gal6S(b1-4)[Fuc(a1-3)]GlcNAc
How it was run: as §1

[20] = target: Neu5Ac(a2-6)Gal
How it was run: as §1

[21] = target: Neu5Ac(a2-6)Gal(b1-4)GlcNAc(b1-2)Man(a1-6)[Gal(b1-4)GlcNAc(b1-2)Man(a1-3)]Man(b1-4)GlcNAc(b1-4)GlcNAc
How it was run: as §1

[22] = target: Neu5Ac(a2-6)Gal(b1-4)GlcNAc(b1-2)[Neu5Ac(a2-6)Gal(b1-4)GlcNAc(b1-4)]Man(a1-3)[GlcNAc(b1-4)][Neu5Ac(a2-6)Gal(b1-4)GlcNAc(b1-2)[Neu5Ac(a2-6)Gal(b1-4)GlcNAc(b1-6)]Man(a1-6)]Man(b1-4)GlcNAc(b1-4)GlcNAc
How it was run: as §1

[23] = target: Neu5Ac(a2-6)Gal(b1-4)GlcNAc(b1-3)Gal(b1-4)GlcNAc(b1-2)Man(a1-3)[Neu5Ac(a2-6)Gal(b1-4)GlcNAc(b1-3)Gal(b1-4)GlcNAc(b1-2)Man(a1-6)]GalNAc
How it was run: as §1

[24] = target: Neu5Ac(a2-6)Gal(b1-4)GlcNAc(b1-3)Gal(b1-4)GlcNAc(b1-3)Gal(b1-4)GlcNAc
How it was run: as §1

[25] = target: Neu5Ac(a2-6)Gal(b1-4)GlcNAc(b1-3)Gal(b1-4)GlcNAc(b1-3)Gal(b1-4)GlcNAc(b1-2)Man(a1-3)[Neu5Ac(a2-6)Gal(b1-4)GlcNAc(b1-3)Gal(b1-4)GlcNAc(b1-3)Gal(b1-4)GlcNAc(b1-2)Man(a1-6)]GalNAc
How it was run: as §1

[26] = target: Neu5Ac(a2-6)Gal(b1-4)GlcNAc(b1-3)Gal(b1-4)GlcNAc(b1-3)[Neu5Ac(a2-6)Gal(b1-4)GlcNAc(b1-3)Gal(b1-4)GlcNAc(b1-6)]GalNAc
How it was run: as §1

[27] = target: Neu5Ac(a2-6)Gal(b1-4)GlcNAc(b1-3)Gal(b1-4)[Fuc(a1-3)]GlcNAc(b1-3)Gal(b1-4)[Fuc(a1-3)]GlcNAc
How it was run: as §1

[28] = target: Neu5Ac(a2-8)Neu5Ac(a2-8)Neu5Ac(a2-3)[Gal(b1-3)GalNAc(b1-4)]Gal(b1-4)Glc
How it was run: as §1

[29] = target: Neu5Ac(b1-6)GalNAc
How it was run: as §1

[30] = target: Neu5Gc(a2-8)Neu5Gc(a2-3)Gal(b1-4)GlcNAc(b1-3)Gal(b1-4)GlcNAc
How it was run: as §1

B1: LTL (Lotus tetragonolobus), P19664 (protein)
chain: VSFNYTEFKDDGSLILQGDAKIWTDGRLAMPTDPLVNNPKTTRSAGRALYATPVPIWDSATGNVASFVTSFNFLFVIRELKYTPTDGLVFFLAPVGTEIPSGSTGGFLGIFDGSNGFNQFVAVEFDSYHNIWDPKSLRSSHVGIDVNSIMSLKAVNWNRVSGSLEKATIIYDSQTNILSVVMTSQNGQITTIYGTIDLKTVLPEKVSVGFSATTGNPEREKHDIYSWSFTSTLKEPEEQA
[1]
  glycan array binding signal (z-score): -0.3
[2]
  glycan array binding signal (z-score): -0.196
[3]
  glycan array binding signal (z-score): 0.185
[4]
  glycan array binding signal (z-score): -0.142
[5]
  glycan array binding signal (z-score): 0.043
[6]
  glycan array binding signal (z-score): -0.207
[7]
  glycan array binding signal (z-score): 0.02
[8]
  glycan array binding signal (z-score): -0.26
[9]
  glycan array binding signal (z-score): -0.099
[10]
  glycan array binding signal (z-score): 0.005
[11]
  glycan array binding signal (z-score): -0.123
[12]
  glycan array binding signal (z-score): -0.023
[13]
  glycan array binding signal (z-score): 0.022
[14]
  glycan array binding signal (z-score): 2.77
[15]
  glycan array binding signal (z-score): -0.035
[16]
  glycan array binding signal (z-score): 5.64
[17]
  glycan array binding signal (z-score): -0.237
[18]
  glycan array binding signal (z-score): -0.31
[19]
  glycan array binding signal (z-score): 2.84
[20]
  glycan array binding signal (z-score): -0.162
[21]
  glycan array binding signal (z-score): -0.242
[22]
  glycan array binding signal (z-score): -0.15
[23]
  glycan array binding signal (z-score): 1.11
[24]
  glycan array binding signal (z-score): -0.226
[25]
  glycan array binding signal (z-score): 2.02
[26]
  glycan array binding signal (z-score): 3.76
[27]
  glycan array binding signal (z-score): -0.039
[28]
  glycan array binding signal (z-score): 0.131
[29]
  glycan array binding signal (z-score): -0.326
[30]
  glycan array binding signal (z-score): -0.15

From the supplement of paper PMC8728848
